Records with an inconclusive call do not appear. Activity calls are given as the source filed them.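 The calls were made as follows, unless noted: active = GFP signal, as percent of the solvent control, above the screen mean plus 3 SD, about 149; inconclusive = no reading because the compound's own fluorescence upset strain identification; inactive = the rest.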
Tests used:
[1] = rapamycin-like changes in RPL19A-GFP expression – cell-based, S. cerevisiae, multiplex flow cytometry, primary screen (AID 1862; in the data active = percent of DMSO control GFP below about 86%;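 also: lower values mimic rapamycin by blocking the RPL19A rise seen in DMSO cells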); conditions: S. cerevisiae RPL19A-GFP strain, flow cytometry fluorescence, 3 h; at 10 µM; stronger effect = lower value
[2] = TOR pathway GLN3 branch reporter MEP2-GFP changes – S. cerevisiae, multiplex flow cytometry, primary screen (AID 1867;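 active = GFP response, as percent of the DMSO control, above the screen-wide mean plus 3 SD, about 139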;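 also: median GFP channel fluorescence of barcode-gated MEP2-GFP cells measured by flow cytometry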); conditions: S. cerevisiae MEP2-GFP strain, 3 h, at 10 µM, stronger effect = higher value, 100% means same as DMSO wells
[3] = TOR pathway RTG branch CIT2 reporter changes – S. cerevisiae, GFP fusion, multiplex flow cytometry, primary screen (AID 1870;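 active = percent response above a set limit, the screen-wide mean plus 3 SD, cut at about 130% in these data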;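 also: barcoded CIT2-GFP strain pooled with four other GFP strains with rapamycin as positive control; median GFP fluorescence per well over plate mean of DMSO wells so 100% = DMSO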); conditions: S. cerevisiae CIT2-GFP expression, 3 h, at 10 µM, stronger effect = higher value
[4] = TOR pathway LAP4-GFP level changes – S. cerevisiae, multiplex flow cytometry, primary screen (AID 1873); conditions: S. cerevisiae LAP4-GFP expression, 3 h, at 10 µM, stronger effect = higher value
[5] = yeast AGP1-GFP level changes, GLN3 branch – cell-based, multiplex flow cytometry, S. cerevisiae, primary screen (AID 1887;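 active = GFP signal above the screen-wide mean plus 3 SD, that is over about 124.5% of the solvent control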;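 also: AGP1-GFP fusion strain of S. cerevisiae within a five-strain barcoded multiplex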); conditions: 3 h, at 10 µM, stronger effect = higher value
[6] = reduced mouse 2C T cell binding to pMHC/ICAM-1 vesicles – MLPCN validation set, flow cytometry, LFA-1/ICAM-1 modulator project, pilot screen (AID 2523;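 active = response below a set limit, under 55% cells CD8-positive and vesicle-bound, and CD8 cells' 90th-percentile brightness under 279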;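 as to vesicle binding response: mean PE anti-B7-1 fluorescence of CD8+ cells relative to row control; 100% = QL9-loaded vesicles with DMSO vehicle in the same plate row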); conditions: 2C mouse CD8+ T cells, at 7 µM, stronger effect = lower value; double positive events: measured here: CD8+/vesicle+ event percentage
[7] = biological target: Integrin beta-1 (Homo sapiens) + Integrin alpha-4 (Homo sapiens) (UniProt P13612+P05556); assay: alpha4beta1 integrin LIBS antibody binding reduction – U937 cells, HUTS-21 mAb, flow cytometry, validation set, VLA-4 allosteric modulator project, pilot screen (AID 2674;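 active = inhibition above 50%, about 3 SD of the validation set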;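 also: antibody binding induced by the VLA-4 ligand LDV present at three times its Kd; 0% = LDV ligand with antibody and no compound and 100% = antibody without LDV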); conditions: HUTS-21 LIBS mAb binding, at 6.7 µM, stronger effect = higher value, binding induced by LDV ligand
Integrin beta-1 (Homo sapiens) + Integrin alpha-4 (Homo sapiens), sequence (P05556 whole entry, looked up): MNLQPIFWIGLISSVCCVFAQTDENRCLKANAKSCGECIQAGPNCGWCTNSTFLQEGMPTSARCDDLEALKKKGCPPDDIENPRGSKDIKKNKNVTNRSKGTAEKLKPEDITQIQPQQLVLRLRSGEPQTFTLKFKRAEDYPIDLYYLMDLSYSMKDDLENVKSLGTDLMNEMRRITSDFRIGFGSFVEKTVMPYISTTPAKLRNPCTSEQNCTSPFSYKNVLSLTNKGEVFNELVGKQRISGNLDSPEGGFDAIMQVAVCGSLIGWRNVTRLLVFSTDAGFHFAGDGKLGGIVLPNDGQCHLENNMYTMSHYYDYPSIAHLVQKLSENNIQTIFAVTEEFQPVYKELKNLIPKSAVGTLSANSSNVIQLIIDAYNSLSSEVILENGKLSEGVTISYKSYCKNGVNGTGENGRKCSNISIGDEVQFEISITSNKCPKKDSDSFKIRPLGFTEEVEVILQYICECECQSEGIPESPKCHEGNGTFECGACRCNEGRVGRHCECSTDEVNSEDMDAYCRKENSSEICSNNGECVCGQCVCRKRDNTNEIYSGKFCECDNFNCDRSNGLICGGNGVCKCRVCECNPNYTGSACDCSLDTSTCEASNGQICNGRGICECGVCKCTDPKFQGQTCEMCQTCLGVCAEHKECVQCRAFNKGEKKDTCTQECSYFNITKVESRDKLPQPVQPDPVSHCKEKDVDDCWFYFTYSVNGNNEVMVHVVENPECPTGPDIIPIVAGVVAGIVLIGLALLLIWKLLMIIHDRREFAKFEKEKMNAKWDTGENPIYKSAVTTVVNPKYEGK
Integrin beta-1 (Homo sapiens) + Integrin alpha-4 (Homo sapiens), sequence (P13612 whole entry, looked up): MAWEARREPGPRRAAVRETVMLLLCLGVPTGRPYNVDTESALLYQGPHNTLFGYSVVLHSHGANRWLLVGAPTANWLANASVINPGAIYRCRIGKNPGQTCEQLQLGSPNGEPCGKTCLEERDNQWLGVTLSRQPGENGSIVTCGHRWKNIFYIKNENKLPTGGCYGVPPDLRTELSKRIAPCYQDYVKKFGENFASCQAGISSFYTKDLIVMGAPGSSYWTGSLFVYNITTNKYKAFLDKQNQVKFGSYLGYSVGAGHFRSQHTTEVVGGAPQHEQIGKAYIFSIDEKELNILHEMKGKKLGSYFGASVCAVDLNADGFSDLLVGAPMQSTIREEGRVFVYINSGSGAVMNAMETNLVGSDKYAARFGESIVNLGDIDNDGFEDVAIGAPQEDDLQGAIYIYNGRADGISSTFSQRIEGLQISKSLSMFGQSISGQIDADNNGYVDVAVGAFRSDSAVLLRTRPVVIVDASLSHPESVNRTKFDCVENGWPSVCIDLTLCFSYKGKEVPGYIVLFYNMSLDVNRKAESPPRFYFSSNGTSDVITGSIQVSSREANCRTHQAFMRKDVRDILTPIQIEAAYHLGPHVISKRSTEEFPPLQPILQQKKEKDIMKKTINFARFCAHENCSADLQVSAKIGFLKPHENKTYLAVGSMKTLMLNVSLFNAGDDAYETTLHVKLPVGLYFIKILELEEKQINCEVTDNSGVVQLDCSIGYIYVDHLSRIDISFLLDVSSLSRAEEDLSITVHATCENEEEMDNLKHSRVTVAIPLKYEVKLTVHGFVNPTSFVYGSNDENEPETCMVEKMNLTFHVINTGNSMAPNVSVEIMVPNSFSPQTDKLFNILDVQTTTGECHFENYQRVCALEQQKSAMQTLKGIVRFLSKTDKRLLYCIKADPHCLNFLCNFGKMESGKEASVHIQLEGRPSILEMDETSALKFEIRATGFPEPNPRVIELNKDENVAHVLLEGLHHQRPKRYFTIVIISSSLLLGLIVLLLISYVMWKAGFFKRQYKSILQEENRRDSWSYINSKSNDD

[8] = calorie-restriction mimetic ROS inhibitors, yeast – validation compound set, pilot screen (AID 2706;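 active = superoxide response below 65% of plate, a cut near 3 SD across the whole screen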;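 also: yeast exposed to compound for one week at 30 degrees C before staining; 100% = mean of all compound wells on the same plate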); conditions: S. cerevisiae aging, superoxide DHE fluorescence; at 10 µM; stronger effect = lower value
[9] = biological target: Beta-adrenergic receptor kinase 1 (Homo sapiens) (UniProt P25098); assay: GRK2 binders displacing RNA aptamer, biochemical, validation, human GRK2, bead flow cytometry (AID 488806;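 active = aptamer binding inhibition above 30%, about 3 SD of noise from non-fluorescent compounds; inactive = inhibition at or below 30%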); conditions: bead-bound GRK2, FAM-aptamer displacement, at 10 µM, stronger effect = higher value
Beta-adrenergic receptor kinase 1 (Homo sapiens), sequence (P25098 whole entry, looked up): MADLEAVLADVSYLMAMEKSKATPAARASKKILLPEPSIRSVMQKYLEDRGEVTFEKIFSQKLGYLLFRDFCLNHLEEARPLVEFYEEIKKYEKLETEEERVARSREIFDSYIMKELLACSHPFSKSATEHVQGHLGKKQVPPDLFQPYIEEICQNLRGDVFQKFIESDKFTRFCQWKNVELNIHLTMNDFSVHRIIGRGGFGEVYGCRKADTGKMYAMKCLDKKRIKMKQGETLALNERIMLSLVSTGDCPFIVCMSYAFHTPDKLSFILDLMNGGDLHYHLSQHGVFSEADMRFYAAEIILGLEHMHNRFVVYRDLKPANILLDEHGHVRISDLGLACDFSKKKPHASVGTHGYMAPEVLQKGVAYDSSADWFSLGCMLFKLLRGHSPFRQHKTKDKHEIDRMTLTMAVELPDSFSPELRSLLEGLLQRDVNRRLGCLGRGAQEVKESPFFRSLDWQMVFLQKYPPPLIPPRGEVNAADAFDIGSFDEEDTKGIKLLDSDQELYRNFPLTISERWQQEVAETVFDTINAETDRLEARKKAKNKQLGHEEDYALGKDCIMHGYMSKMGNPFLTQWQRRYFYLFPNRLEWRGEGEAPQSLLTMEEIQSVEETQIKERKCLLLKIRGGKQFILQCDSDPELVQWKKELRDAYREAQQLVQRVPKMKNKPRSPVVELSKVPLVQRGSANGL

[10] = biological target: Beta-2 adrenergic receptor (Homo sapiens) (UniProt P07550); assay: agonist-induced loss of surface beta2AR – cell-based, FAP fluorogen, flow cytometry, validation set, pilot screen (AID 504459;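 active = percent response above 42, roughly 3 SD of non-fluorescent test compounds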;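 also: agonist-driven loss of surface beta2AR via internalization measured by FAP dye flow cytometry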); conditions: Am2.2-beta2AR cells, at 10 µM, stronger effect = higher value
Beta-2 adrenergic receptor (Homo sapiens), sequence (P07550 whole entry, looked up): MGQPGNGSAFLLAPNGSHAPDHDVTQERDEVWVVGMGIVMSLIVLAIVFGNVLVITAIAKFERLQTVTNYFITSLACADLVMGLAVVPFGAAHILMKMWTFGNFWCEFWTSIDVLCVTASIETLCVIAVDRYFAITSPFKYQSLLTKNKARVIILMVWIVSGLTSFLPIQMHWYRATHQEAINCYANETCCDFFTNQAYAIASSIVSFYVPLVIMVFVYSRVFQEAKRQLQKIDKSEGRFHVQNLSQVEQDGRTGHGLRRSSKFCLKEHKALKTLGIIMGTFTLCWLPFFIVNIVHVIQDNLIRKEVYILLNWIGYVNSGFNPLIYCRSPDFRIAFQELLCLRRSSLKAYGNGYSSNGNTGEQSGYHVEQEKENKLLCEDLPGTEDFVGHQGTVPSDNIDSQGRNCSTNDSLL

[11] = biological target: AP-2 complex subunit beta (Homo sapiens) (UniProt P63010); assay: beta-arrestin/AP2 interaction blockers – biochemical, validation set, GST-AP2 beads, flow cytometry, pilot screen (AID 504541;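 active = inhibition above 54%, about 3 SD of non-fluorescent compounds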;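 also: AP2 carries R879A mutation and is captured from E. coli lysate; bead-bound FITC arrestin peptide fluorescence measuring arrestin peptide binding to AP2; 0% = DMSO wells and 100% = excess unlabeled arrestin peptide control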); conditions: FITC arrestin peptide, at 10 µM, stronger effect = higher value, AP2 beta2 appendage fragment, R879A mutant
AP-2 complex subunit beta (Homo sapiens), sequence (P63010 whole entry, looked up, the tested form may be a part, one chain of several): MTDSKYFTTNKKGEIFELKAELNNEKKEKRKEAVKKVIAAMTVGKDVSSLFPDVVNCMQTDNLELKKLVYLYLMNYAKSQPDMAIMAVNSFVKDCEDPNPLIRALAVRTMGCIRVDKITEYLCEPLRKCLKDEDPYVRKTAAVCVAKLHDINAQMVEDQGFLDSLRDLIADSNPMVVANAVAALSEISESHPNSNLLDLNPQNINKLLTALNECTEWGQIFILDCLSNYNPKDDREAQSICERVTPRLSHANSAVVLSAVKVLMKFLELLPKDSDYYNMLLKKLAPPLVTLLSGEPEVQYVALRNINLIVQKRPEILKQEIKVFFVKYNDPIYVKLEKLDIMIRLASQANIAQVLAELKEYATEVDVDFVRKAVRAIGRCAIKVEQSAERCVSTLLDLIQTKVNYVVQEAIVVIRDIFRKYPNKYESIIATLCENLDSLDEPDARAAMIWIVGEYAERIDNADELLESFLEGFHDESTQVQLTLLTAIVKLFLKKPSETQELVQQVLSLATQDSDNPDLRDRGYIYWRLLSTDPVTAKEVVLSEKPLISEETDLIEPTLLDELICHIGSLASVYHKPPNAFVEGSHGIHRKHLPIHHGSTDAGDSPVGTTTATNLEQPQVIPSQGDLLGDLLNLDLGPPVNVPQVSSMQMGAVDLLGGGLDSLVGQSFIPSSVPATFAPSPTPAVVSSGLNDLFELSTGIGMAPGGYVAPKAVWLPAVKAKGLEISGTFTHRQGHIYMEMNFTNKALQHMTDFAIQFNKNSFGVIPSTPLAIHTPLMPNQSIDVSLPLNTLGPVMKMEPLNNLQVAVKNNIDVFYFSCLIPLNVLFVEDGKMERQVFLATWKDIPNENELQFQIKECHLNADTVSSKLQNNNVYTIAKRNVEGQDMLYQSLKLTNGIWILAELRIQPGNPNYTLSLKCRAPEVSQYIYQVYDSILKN

[12] = cytosolic pH regulators acting via V-ATPase – S. cerevisiae, pHLuorin, HTS validation (AID 504600; in the data active = response above about 15%;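 also: plate controls were DMSO for no effect and reference compound for full effect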); conditions: V-ATPase proton transport, at 10 µM, stronger effect = higher value
[13] = test system: anti-desmoglein-3 scFv antibody binding to human DSG3; assay: blockers of pathogenic pemphigus antibody–desmoglein-3 binding – biochemical, validation compound set, bead-based, flow cytometry, pilot screen (AID 588368;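 active = binding below the plate cutoff, the plate median minus 3 SD, with a reading above zero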;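 also: signal is the median channel fluorescence of bead-bound GFP antibody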); conditions: Protein G beads, DSG3-Fc, scFv-GFP binding, at 10 µM, stronger effect = lower value
[14] = Nile Red efflux blockade in pump-expressing yeast – validation compound set, multiplex, phenotypic, pilot screen (AID 588506;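 active = efflux inhibition above 0.42, the validation set average plus 4 SD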;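 also: Nile Red retained in cells so higher fluorescence means more efflux inhibition; 0 = negative control wells and 1 = enniatin B 25 µM full block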); conditions: S. cerevisiae pump-expressing triplex, Nile Red efflux flow cytometry; at 10 µM; stronger effect = higher value; the pumps come from Candida albicans
[15] = biological target: ATP-binding cassette sub-family B member 6 (Homo sapiens) (UniProt Q9NP58); assay: blockers of ABCB6-driven porphyrin uptake – K562-ABCB6 cells, flow cytometry, validation set, pilot screen (AID 588550;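 active = inhibition above the screen-wide mean plus 3 SD, about 51%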;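 also: 0% = DMSO wells and 100% = benzethonium chloride 70 µM positive control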); conditions: K562-ABCB6 porphyrin accumulation, 1 h, at 10 µM, stronger effect = higher value
ATP-binding cassette sub-family B member 6 (Homo sapiens), sequence (Q9NP58 whole entry, looked up): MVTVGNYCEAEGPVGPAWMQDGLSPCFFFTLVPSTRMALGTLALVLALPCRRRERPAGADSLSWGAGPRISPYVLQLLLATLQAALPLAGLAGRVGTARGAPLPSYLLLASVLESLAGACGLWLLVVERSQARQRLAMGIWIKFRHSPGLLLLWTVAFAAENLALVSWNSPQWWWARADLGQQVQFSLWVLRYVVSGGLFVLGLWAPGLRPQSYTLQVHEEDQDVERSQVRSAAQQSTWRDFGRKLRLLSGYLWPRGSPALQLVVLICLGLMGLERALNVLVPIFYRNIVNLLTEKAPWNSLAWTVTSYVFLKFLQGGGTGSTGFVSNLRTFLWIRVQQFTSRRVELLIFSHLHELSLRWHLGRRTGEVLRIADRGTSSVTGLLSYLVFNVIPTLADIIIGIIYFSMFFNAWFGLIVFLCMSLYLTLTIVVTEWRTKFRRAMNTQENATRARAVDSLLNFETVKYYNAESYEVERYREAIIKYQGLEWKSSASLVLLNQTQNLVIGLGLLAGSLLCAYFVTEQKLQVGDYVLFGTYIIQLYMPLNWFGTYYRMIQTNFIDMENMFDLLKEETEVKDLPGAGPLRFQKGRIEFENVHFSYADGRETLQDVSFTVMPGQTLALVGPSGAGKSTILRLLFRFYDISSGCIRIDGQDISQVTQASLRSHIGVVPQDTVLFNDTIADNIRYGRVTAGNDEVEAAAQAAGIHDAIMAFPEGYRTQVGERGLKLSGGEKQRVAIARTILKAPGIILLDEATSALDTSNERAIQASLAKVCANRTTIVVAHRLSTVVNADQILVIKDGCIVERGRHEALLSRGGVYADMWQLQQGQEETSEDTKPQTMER

[16] = AML differentiation inducers, ER-HoxA9 marrow cells – cell-based, GFP/MAC1 double positive, flow cytometry, validation set, primary screen (AID 588685;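 active = differentiation response of at least 50%, scaled between solvent and reference control, from cells with both markers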;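 also: compound exposure lasts four days before antibody staining and flow analysis; 0% = DMSO wells and 100% = 5 µM fulvestrant positive control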); conditions: stronger effect = higher value, normalized: vehicle 0, fulvestrant 100

CN(C)C(=O)CCCCCCCCC(=O)N(C)C
inactive: percent of DMSO control GFP [1] 90.6% | percent response of DMSO control [3] 107% | GFP response vs DMSO [4] 79.2% | GFP response, % of DMSO [5] 93.3% | vesicle binding response [6] 194% | inhibition [7] 7.43% | superoxide response (% of plate) [8] 81.8% | aptamer binding inhibition [9] 5% | response [10] 3.92% | inhibition [11] 12.9% | response [12] -5.22% | binding (% of control) [13] 101% | efflux inhibition (fraction of control) [14] 0.16 | inhibition [15] 6% | differentiation response [16] 1.64%
64.1%: double positive events [6]
active: GFP response vs DMSO [2] 146%

CC(=O)Oc1ccc(C(c2ccc(OC(C)=O)cc2)c2ccccn2)cc1
inactive: percent of DMSO control GFP [1] 98.9% | GFP response vs DMSO [2] 104% | percent response of DMSO control [3] 99.6% | GFP response vs DMSO [4] 125% | GFP response, % of DMSO [5] 117% | vesicle binding response [6] 203% | inhibition [7] -42% | superoxide response (% of plate) [8] 105% | aptamer binding inhibition [9] 4% | response [10] -25.8% | inhibition [11] -3.7% | response [12] -1.07% | binding (% of control) [13] 106% | efflux inhibition (fraction of control) [14] 0.08 | inhibition [15] 6% | differentiation response [16] -7.94%
63.6%: double positive events [6]

Cc1nonc1CN(C)C(=O)c1ccc(OC2CCN(C(=O)c3cccnc3)CC2)cc1
57.8%: double positive events [6]
inactive: percent of DMSO control GFP [1] 103% | GFP response vs DMSO [2] 105% | percent response of DMSO control [3] 109% | GFP response vs DMSO [4] 98% | GFP response, % of DMSO [5] 102% | vesicle binding response [6] 176% | inhibition [7] 12.3% | superoxide response (% of plate) [8] 94.8% | aptamer binding inhibition [9] 0% | response [10] -1.64% | inhibition [11] -7.99% | response [12] 2.88% | binding (% of control) [13] 103% | efflux inhibition (fraction of control) [14] 0.05 | inhibition [15] 12% | differentiation response [16] -8.96%

CC(C[N+](C)(C)C)OC(N)=O (stereo not given)
inactive: percent of DMSO control GFP [1] 100% | GFP response vs DMSO [2] 98.6% | percent response of DMSO control [3] 89.9% | GFP response vs DMSO [4] 104% | GFP response, % of DMSO [5] 110% | vesicle binding response [6] 164% | inhibition [7] 11.7% | superoxide response (% of plate) [8] 96.5% | aptamer binding inhibition [9] 2% | response [10] -16.4% | inhibition [11] -15.8% | response [12] 0.77% | binding (% of control) [13] 103% | efflux inhibition (fraction of control) [14] 0.08 | inhibition [15] 12% | differentiation response [16] 0%
66.5%: double positive events [6]

O=C1C(=O)N2C(=C1C(=O)N1CCCCCC1)c1ccccc1CC21CCCC1
inactive: percent of DMSO control GFP [1] 92.2% | GFP response vs DMSO [2] 109% | percent response of DMSO control [3] 86.3% | GFP response vs DMSO [4] 120% | GFP response, % of DMSO [5] 99.8% | vesicle binding response [6] 201% | inhibition [7] 9.13% | superoxide response (% of plate) [8] 115% | aptamer binding inhibition [9] 3% | response [10] -8.46% | inhibition [11] 31.8% | response [12] -1.64% | binding (% of control) [13] 105% | efflux inhibition (fraction of control) [14] -0.13 | inhibition [15] 3% | differentiation response [16] 5.6%
59.4%: double positive events [6]

Cc1cccc(NC(=O)c2cc3ccccc3o2)c1
69.2%: double positive events [6]
inactive: percent of DMSO control GFP [1] 94.6% | GFP response vs DMSO [2] 115% | percent response of DMSO control [3] 112% | GFP response vs DMSO [4] 90.8% | GFP response, % of DMSO [5] 86.3% | vesicle binding response [6] 162% | inhibition [7] 5.49% | superoxide response (% of plate) [8] 90.5% | aptamer binding inhibition [9] 2% | response [10] -1.7% | inhibition [11] 1.31% | response [12] -0.5% | binding (% of control) [13] 102% | efflux inhibition (fraction of control) [14] -0.24 | inhibition [15] 17% | differentiation response [16] 3.28%

Clc1ccc2c(c1)[C@H]1OCC[C@H]1[C@@H](c1ccco1)N2
inactive: percent of DMSO control GFP [1] 108% | GFP response vs DMSO [2] 105% | percent response of DMSO control [3] 107% | GFP response vs DMSO [4] 113% | GFP response, % of DMSO [5] 88.8% | vesicle binding response [6] 144% | inhibition [7] 1.59% | superoxide response (% of plate) [8] 103% | aptamer binding inhibition [9] -1% | response [10] 3.26% | inhibition [11] 3.61% | response [12] 3.05% | binding (% of control) [13] 104% | efflux inhibition (fraction of control) [14] 0.27 | inhibition [15] -23% | differentiation response [16] -16.3%
54.8%: double positive events [6]

c1ccc(Cn2nnc3cnccc32)cc1
57.9%: double positive events [6]
inactive: percent of DMSO control GFP [1] 104% | GFP response vs DMSO [2] 101% | percent response of DMSO control [3] 104% | GFP response vs DMSO [4] 106% | GFP response, % of DMSO [5] 107% | vesicle binding response [6] 67.8% | inhibition [7] 4.27% | superoxide response (% of plate) [8] 113% | aptamer binding inhibition [9] 2% | response [10] 0.22% | inhibition [11] -12.1% | response [12] 0.84% | binding (% of control) [13] 102% | efflux inhibition (fraction of control) [14] 0.33 | inhibition [15] 9% | differentiation response [16] -10.4%

CC(=O)CCCCn1c(=O)c2c(ncn2C)n(C)c1=O
57.8%: double positive events [6]
inactive: percent of DMSO control GFP [1] 103% | GFP response vs DMSO [2] 96.2% | percent response of DMSO control [3] 106% | GFP response vs DMSO [4] 82.2% | GFP response, % of DMSO [5] 97.5% | vesicle binding response [6] 162% | inhibition [7] 12% | superoxide response (% of plate) [8] 102% | aptamer binding inhibition [9] 2% | response [10] -1.49% | inhibition [11] 4.72% | response [12] 0.63% | binding (% of control) [13] 95.5% | inhibition [15] -3% | differentiation response [16] 20.8%
active: efflux inhibition (fraction of control) [14] 0.49

CC(C)N1C(=O)/C(=C\c2nc3ccccc3c(=O)[nH]2)c2ccccc21
60.8%: double positive events [6]
inactive: percent of DMSO control GFP [1] 103% | GFP response vs DMSO [2] 106% | percent response of DMSO control [3] 103% | GFP response vs DMSO [4] 128% | GFP response, % of DMSO [5] 93.8% | vesicle binding response [6] 157% | inhibition [7] -7.25% | superoxide response (% of plate) [8] 125% | aptamer binding inhibition [9] 6% | response [10] 32.8% | inhibition [11] -10.5% | response [12] -1.63% | binding (% of control) [13] 101% | efflux inhibition (fraction of control) [14] -0.1 | inhibition [15] 6% | differentiation response [16] -21.6%
